Measurements as given in PubChem BioAssay (Tox21).
“And” between values parts separate entries of the source, which are not always exact repeats. Equal values may be shown once. Records with an inconclusive call do not appear. Where a call stands in place of a potency, no number is given. The source holds several records for some structures; these can differ, active in one and inactive in another. The source made the active and inactive calls. The call rests on the fitted dose curve; in most records, active means well fitted inhibition curve with a large enough effect in the repeat runs; inconclusive means weak or mixed curves; inactive means no such curve, though single readings can be large or run the other way.
Potency means the concentration at half of the fitted maximal effect.

Assay: qHTS assay to identify small molecule antagonists of the estrogen related receptor (ERR) signaling pathway from Tox21 library (AID 1224848); further: nearly all actives have a fitted effect of over 50% in size
Conditions: ERR reporter cell line, luciferase antagonist mode, 18 h; series mostly up to 92.4 µM
Source text: U.S. Tox21 Program National Center for Advancing Translational Sciences [NCATS] NIH Chemical Genomics Center [NCGC] U.S. Environmental Protection Agency [EPA] National Institutes of Environmental Health Sciences [NIEHS] National Toxicology Program [NTP] U.S. Food and Drug Administration [FDA] Tox21 Assay Overview: Estrogen related receptors (ERRs), the first orphan nuclear receptors discovered, play an important role in the control of cellular energy metabolism. ERRs are required for high-energy production in response to the environmental challenges. ERR-alpha was also identified as an adverse marker for breast cancer progression; ERR-alpha-positive tumors have a poor prognosis. To screen and to identify environmental compounds that perturb the ERR signaling pathways could provide valuable information for potential therapeutic or preventive measures in the treatment of metabolic disease. For identifying ERR antagonists, ERR cell line (provided by NTP) has been used to screen Tox21 10K library.
Tox21 Assay Protocol Summary: The ERR cells were dispensed at 2,000 cells/5 ul/well in 1536-well white plates using a Multidrop dispenser. After the assay plates were incubated at a 37 C/5% CO2 incubator for 6 hours, 23 nL of compounds dissolved in DMSO, positive and negative controls or DMSO only was transferred to the assay plate by a pin tool. The plates were incubated at 37 C for 18 hours. 4 ul/well of One-Glo reagent was added into the assay plates using a Flying Reagent Dispenser. After 30-minute incubation at room temperature, the luminescence intensity in the plates was measured using a ViewLux plate reader.
With Cc1cn([C@H]2C[C@H](N=[N+]=[N-])[C@@H](CO)O2)c(=O)[nH]c1=O the Potency was “inactive”. With Nc1ccc(O)c(C(=O)O)c1 the Potency was “inactive”. With Cc1ccccc1C(OCCN(C)C)c1ccccc1 (centres undefined) the Potency was “inactive”. With NNC(=O)c1ccncc1 the Potency was “inactive”. For OC(Cn1cncn1)(Cn1cncn1)c1ccc(F)cc1F, the Potency was “inactive”. For CCCCC1C(=O)N(c2ccccc2)N(c2ccccc2)C1=O, the Potency was 61.1 µM (active) and inactive. With Nc1ccc(S(=O)(=O)Nc2nccs2)cc1 the Potency was “inactive”. With NS(=O)(=O)c1cc(C(=O)O)c(NCc2ccco2)cc1Cl the Potency was “inactive”. In the case of CC(O)CO (centres undefined), the Potency is reported as “inactive”. For O=C(O)CCC(=O)O, the Potency was “inactive”. In the case of O=C1CN(/N=C/c2ccc([N+](=O)[O-])o2)C(=O)N1, the Potency is reported as 19.3 µM (active) and 30.6 µM (active) and 21.1 µM (active). For COc1ccc2[nH]cc(CCNC(C)=O)c2c1, the Potency was “inactive”. With CC(=O)OCC(COC(C)=O)OC(C)=O the Potency was “inactive”. In the case of O=c1cc[nH]c(=S)[nH]1, the Potency is reported as “inactive”. With O=C(C1CCCCC1)N1CC(=O)N2CCc3ccccc3C2C1 (centres undefined) the Potency was “inactive”. For Oc1ccc(/C=C/c2cc(O)cc(O)c2)cc1, the Potency was “inactive”. For CNC[C@H](O)c1cccc(O)c1, the Potency was “inactive”. With CCCCC(CC)COC(=O)/C=C/c1ccc(OC)cc1 (centres undefined) the Potency was “inactive”. For c1ccc2[nH]ccc2c1, the Potency was 2.39 µM (active) and inactive. For CCCN(CCC)S(=O)(=O)c1ccc(C(=O)O)cc1, the Potency was “inactive”. For Cc1ccc(S(=O)(=O)NC(=O)NN2CCCCCC2)cc1, the Potency was “inactive”. In the case of Cc1cc(=O)n(-c2ccccc2)n1C, the Potency is reported as “inactive”. In the case of NC(=O)c1cnccn1, the Potency is reported as “inactive”. For CC1(C)[C@@H]2CC[C@@]1(C)C(=O)C2, the Potency was “inactive”.
